From PubChem BioAssay (Tox21) come the findings set out here.

Records with an inconclusive call do not appear. Unmarked numbers belong to inactive results. Calls of active or inactive are those of the source. Calls come from the whole dose curve.
% is set by controls: 0 for no effect and ±100 for the full control effect; potency is the fitted concentration of half-maximal effect.

The assay can be described thus: qHTS assay for small molecule agonists of the p53 signaling pathway - cell viability (AID 651633).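 For activity change, negative = cytotoxicity: p53RE-bla HCT reporter cells with a stable beta-lactamase p53 reporter.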 Note: nearly all actives have a fitted effect of over 30% in size. The conditions noted are these: p53RE-bla HCT-116 viability, ATP luminescence, 16 h; series mostly up to 83.3 µM; activity change, negative = cytotoxicity: at the top concentration. The source says: National Center for Advancing Translational Sciences [NCATS]
NIH Chemical Genomics Center [NCGC]
U.S. Environmental Protection Agency [EPA]
National Institutes of Environmental Health Sciences [NIEHS]
National Toxicology Program [NTP]
U.S. Food and Drug Administration [FDA]
p53, a tumor suppressor protein, is activated following cellular insult, including DNA damage and other cellular stresses. The activation of p53 regulates cell fate by inducing DNA repair, cell cycle arrest, apoptosis, or cellular senescence. The activation of p53, therefore, is a good indicator of DNA damage and other cellular stresses. […] The activation of the reporter gene under culture conditions can be detected by fluorescence intensity. This cell line was used to screen the Tox21 compound library in a 1536-well plate format and to identify agonists that activate the p53 signaling pathway.
Tox21 Assay Protocol Summary:
The p53RE-bla cells were dispensed at 4,000 cells/5 ul/well in 1536-well black wall/clear bottom plates using a Multidrop dispenser. After the assay plates were incubated at a 37 C/5% CO2 incubator for 5 hours, 23 nL of compounds dissolved in DMSO, positive controls or DMSO only was transferred to the assay plate by a pin tool. The plates were incubated at 37 C for 16 hours. After 1 uL of LiveBLAzerTM B/G FRET substrate was added using a Flying Reagent Dispenser, the plates were incubated at room temperature for 2 hours, and fluorescence intensity was measured by an Envision plate reader.
For cell viability readout that measures cytotoxicity, 4 ul/well of CellTiter-Glo reagent was added into the assay plates using a Flying Reagent Dispenser. After 30 min incubation at room temperature, the luminescence intensity in the plates was measured using a ViewLux plate reader.
A general note: In qHTS, concentration-response curves come from the screen itself.
With `C[C@H]1C[C@H]2[C@@H]3CCC4=CC(=O)C=C[C@]4(C)[C@@]3(Cl)[C@@H](O)C[C@]2(C)[C@@]1(O)C(=O)CO`, the “activity change, negative = cytotoxicity” value is 3.75%. Still for that read-out and setting: under `O=C1CCC(=O)O1` stands -15% [at 95.3 µM]; under `O=C(O)C(S)C(S)C(=O)O` (stereo not given), 6.68%; under `CC(=O)c1ccc2c(c1)N(CCCN(C)C)c1ccccc1S2`, 21.8% [at 39.1 µM]. On the same count and under the same terms, under `CC1=CC[C@H](C(C)C)C=C1` stands -6.3%; under `CCN(CC)CCOC(=O)C(Cc1cccc2ccccc12)CC1CCCO1` (stereo not given), 22.4% [at 39.1 µM]. On the same count and under the same terms, under `OCCN1CCN(CCCN2c3ccccc3C=Cc3ccccc32)CC1` stands 11.4%; under `CCN(CC)CCNc1ccc(CNC=O)c2sc3ccc(OC)cc3c(=O)c12`, 7.88%. `CC(C)OC(=O)C(C)N(C(=O)c1ccccc1)c1ccc(F)c(Cl)c1` (stereo not given): the “activity change, negative = cytotoxicity” value is -4.83%.

As for `C=CC1CC2C=CC1C2` (stereo not given), the “activity change, negative = cytotoxicity” value was 22.6%. With `CN(C)CCCN1c2ccccc2Sc2ccccc21`, the “activity change, negative = cytotoxicity” value is 25.7% [at 39.1 µM]. Still for that read-out and setting: under `COC(=O)c1ccc(I)cc1S(=O)(=O)NC(=O)Nc1nc(C)nc(OC)n1` stands 1.46%; under `Brc1c2ccccc2c(Br)c2ccccc12`, 12.3% [at 8.08 µM]. Turning to `CCCCO`, the Potency result was “inactive”. On to `COc1cc2nc(N3CCN(C(=O)C4COc5ccccc5O4)CC3)nc(N)c2cc1OC` (stereo not given), for which the “activity change, negative = cytotoxicity” value was 13.4%. Turning to `CCc1c(C(=O)NN2CCCCC2)nn(-c2ccc(Cl)cc2Cl)c1-c1ccc(Br)cc1`, the Potency is 13.7 µM (active). For `Clc1ccc2c(c1)CCc1cccnc1C2=C1CCNCC1`, the “activity change, negative = cytotoxicity” value is -23.2%.

Turning to `O=C1OC(CN2CCOCC2)CN1/N=C/c1ccc([N+](=O)[O-])o1` (stereo not given), the “activity change, negative = cytotoxicity” value was 7.79% [at 39.1 µM]. On the same count and under the same terms, the same measure for `NCCCN1CCOCC1`: 23.5%; for `CC(C)(O)c1ccc(CNC(=O)c2cccnc2Oc2ccc(F)cc2)cc1`: -15.1%.

In the case of `CN(C)c1ccc(/C=C/c2ccc([N+](=O)[O-])cc2)cc1`, the activity change, negative = cytotoxicity is -6.1% [at 8.08 µM]. Same read-out and setting: under `Cn1c(=O)cc(Oc2ccc(F)cc2F)c2cnc(NCC(C)(C)O)nc21` stands -18.8%; under `OC[C@H]1O[C@@H](OCCc2ccc(O)cc2)[C@H](O)[C@@H](O)[C@@H]1O`, -8.27%; under `CC(=O)NO`, 16.1%. On the same count and under the same terms, the same measure for `CCCCCCCCCOS(=O)(=O)O`: 11.6%; for `CC(COCCO)OCCO` (stereo not given): 18.1%. Same read-out and setting: the same measure for `C[C@H](CCC(=O)O)[C@H]1CC[C@H]2[C@@H]3CC[C@@H]4C[C@H](O)CC[C@]4(C)[C@H]3C[C@H](O)[C@]12C`: -17.6%.

In the case of `COc1ccc(C(=O)c2ccc(OC)cc2O)c(O)c1`, the “activity change, negative = cytotoxicity” value is 15.9% [at 95.3 µM]. Turning to `CCCCCCCCCCCCN1CCCCCC1=O`, the Potency is 15.4 µM (active). With `NCC(=O)O`, the “activity change, negative = cytotoxicity” value is 12.7%. Turning to `C=C1[C@H]2CC[C@@H]3[C@H]2C(C)(C)CCC[C@]13C`, the “activity change, negative = cytotoxicity” value was 2.83%. On the same count and under the same terms, the same measure for `CN(C)C(=O)NC1(c2ccccc2)CCN(CC[C@@]2(c3ccc(F)c(F)c3)CN(C(=O)c3ccccc3)CCO2)CC1`: -9.89%. In the case of `CN1CCC(=C2c3ccccc3Sc3ccccc32)CC1`, the Potency was 29.8 µM (active). For the compound `Nc1ccc(S(=O)(=O)Nc2ccccc2)cc1`, the “activity change, negative = cytotoxicity” value is -5.84%. In the case of `C[Si](C)(CCCN)O[Si](C)(C)CCCN`, the “activity change, negative = cytotoxicity” value was 19.1%.

Regarding `Brc1c2ccccc2cc2ccccc12`, the “activity change, negative = cytotoxicity” value is 1.83% [at 95.3 µM]. On to `CCCCCCCN`, for which the “activity change, negative = cytotoxicity” value is 17.3% [at 95.3 µM]. For the compound `O=C(O)c1nc(Cl)c(Cl)c(Cl)c1Cl`, the “activity change, negative = cytotoxicity” value is 4.47%.

Regarding `CC(C)(C)Cl`, the “activity change, negative = cytotoxicity” value was 10.7% [at 95.3 µM]. On the same count and under the same terms, under `COc1cc2c(cc1OC)C(C(C(=O)N(CCc1ccc(OC)c(OC)c1OC)CCc1ccc(OC)c(OC)c1OC)c1ccccc1)=NCC2` (stereo not given) stands -19%.
